Vaccinia mCherry = qHTS for Stage-Specific Inhibitors of Vaccinia Orthopoxvirus: mCherry Reporter Primary qHTS; Vaccinia virus mCherry reporter infection, fluorescence; Potency, µM (titrated, usually from 36.5 µM), without a hit: at the highest dose activity change, negative = inhibition, most hits filed as inhibitors; 310,000 compounds, 0.63% hits; AID 720579, 2013; calls by dose curve; tested in A549 cells; further: nearly all actives have a fitted effect of over 35% in size
LASV entry inh = qHTS for Inhibitors of binding or entry into cells for Lassa Virus. AID 540256, 2011. 300,000 compounds, 1.2% hits. Lassa virus pseudotype entry inhibition, cell reporter. Potency, µM (series often up to 37.9 µM), for inactives: at the top dose activity change, negative = inhibition, actives largely listed as inhibitors; calls by dose curve; tested in HEK293 cells; further: nearly all actives have a fitted effect of over 50% in size
Sm TGR block = qHTS Assay for the Inhibitors of Schistosoma Mansoni Peroxiredoxins; Schistosoma mansoni thioredoxin glutathione reductase (TGR), Q962Y6; purified TGR, DTNB reduction, TNB absorbance 405 nm; Potency, µM (series often up to 114 µM), for inactives: at the highest dose activity change, negative = inhibition, most hits filed as inhibitors; 360,000 compounds, 3% hits; AID 485364, 2010; active means well fitted inhibition curve with a large enough effect; inconclusive means small, poorly fitted or top-dose-only effect; inactive means no such curve, though single readings can be large or run the other way; further: nearly all actives have a fitted effect of over 60% in size
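Kinetic colorimetric format: TGR-catalysed, NADPH-driven DTNB reduction monitored via TNB absorbance. Enzyme dispensed at 20 nM; compound exposure 15 min at room temperature before reaction start.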
VACV Venus inh = qHTS for Stage-Specific Inhibitors of Vaccinia Orthopoxvirus: Venus Reporter Primary qHTS. 330,000 compounds, 0.46% hits. Vaccinia virus Venus reporter expression, fluorescence. Potency, µM (highest dose often 36.5 µM), for the others: at the top dose activity change, negative = inhibition, hits mostly inhibitors. AID 720580, 2013; calls by dose curve; tested in A549 cells; further: nearly all actives have a fitted effect of over 30% in size
MARV entry inh = qHTS for inhibitors of binding or entry into cells for Marburg Virus | Potency, µM (series often up to 37.8 µM), for inactives: at the highest dose activity change, negative = inhibition, hits mostly inhibitors | 300,000 compounds, 1.8% hits | Marburg virus pseudotyped entry inhibition, cell reporter; calls by dose curve; tested in HEK293 cells
FMDV inh = High Throughput Screening for Foot and Mouth Disease Virus Antivirals | FMDV antiviral cell-based qHTS | 410,000 compounds, 1.2% hits | Potency, µM (top dose mostly 57.9 µM), for inactives: at the highest dose activity change, negative = inhibition, hits mostly inhibitors | AID 1159524, 2015; calls by dose curve; tested in HEK293T cells; further: read-out not given here; nearly all actives have a fitted effect of over 45% in size
Numbers without * were called inactive; i = inactive; ? = inconclusive; . = no result shown; ! = not active in a repeat; [ ] = another dose, or the depositor's remark. Sampled rows, rich in hits. Any-hit rate of the full collection: about 5.4%. On the % scale 0 is the no-effect control and ±100 the full control effect; potency means the concentration at half of the fitted maximal effect.

SMILES | Vaccinia mCherry | LASV entry inh | Sm TGR block | VACV Venus inh | MARV entry inh | FMDV inh
CN(C)CCCN(C(=O)c1ccc2c(c1)CCCC2)c1nc2ccc(Cl)cc2s1 | ? | ? | 0% | ? | ? | 28µM*
COc1ccc(NS(=O)(=O)c2cccc(C(=O)N/N=C(/C)c3ccc(-n4ccnc4)cc3)c2)cc1 | ? | 28%[46.1 µM] | . | 3% | 11%[46.1 µM] | -14%
O=C([C@@H]1C[C@@H](Sc2nc3ccccc3[nH]2)CN1Cc1ccc(C(F)(F)F)cc1)N1CCN(c2ccccc2F)CC1 | -5% | . | . | 0% | . | -13%
COC(=O)c1sccc1-c1ccc(C(=O)Nc2cccnc2)o1 | . | 0% | -6% | . | ? | 0%
C=CCSc1nc2ccccc2n2cnnc12 | . | . | 6% | . | . | 0%
CCOc1ccc(Nc2cc(C)c3ccccc3n2)cc1 | . | . | 7% | . | . | 33%
Cc1cc(C)c(/C=C/c2onc(C)c2S(=O)(=O)N2CCC(C(=O)NCc3ccccc3Cl)CC2)c(C)c1 | -5%[7.34 µM] | 12%[46.1 µM] | 1% | -5%[7.34 µM] | . | -8%
O=C(/C=C/c1ccco1)NCC1COc2ccccc2O1 (stereo unspecified) | -8%[7.34 µM] | 0% | 0.89µM* | -2%[7.34 µM] | 2%[46.1 µM] | 27%
COC(=O)c1ccc(NC(=O)N2CCN(c3nnc(C)c4c(C)n(-c5ccccc5)nc34)CC2)cc1 | i | 1%[46.1 µM] | 0% | -13% | . | -28%
COc1cc2c(cc1OC)[C@@H]1O[C@](CCCCN3C(=O)c4ccccc4C3=O)(C2)Oc2c1c(=O)oc1ccccc21 | . | . | . | . | 3%[14.2 µM] | .
CCc1nc2ccccc2n1CCCCOc1ccc(Cl)cc1 | -1% | -13%[46.1 µM] | 0% | -2% | 11%[46.1 µM] | ?
Nc1ccc2c(c1)C(=O)c1ccccc1-2 | ? | 11%[46.1 µM] | . | -17% | ? | 0%
CN(C)S(=O)(=O)c1cccc(NC(=O)c2ccc(COc3ccccc3)cc2)c1 | i | ? | 10% | -17% | 8.9µM* | 25µM*
COc1ccccc1NC(=O)CSc1oc(-c2ccccc2)nc1S(=O)(=O)c1ccc(C)cc1 | -22% | ? | 0% | -12% | ? | -25%
COc1ccccc1N1CCN(C2CC(=O)N(c3cccc(Cl)c3)C2=O)CC1 (stereo unspecified) | . | . | 40µM* | . | . | -17%
CCCCNCC(=O)Nc1ccc(NC(=O)CNCCCC)cc1 | i | -17% | 13% | -12% | 10µM* | -13%
COc1cc(C=NNc2ncnc3c2cnn3Cc2ccccc2)ccc1O | . | 7.9µM* | . | . | . | .
Cc1ccc2[nH]c(C(=O)N/N=C/c3ccccc3O)c(C)c2c1 | 3.5µM* | . | -10% | ? | . | 82%
c1ccc(OCCSc2nnnn2C2CCCCC2)cc1 | . | 14µM* | ? | -15% | -5% | -22%
Cc1cccc(OCCNc2cc(N3CCN(CCO)CC3)ccc2[N+](=O)[O-])c1 | 10µM* | 15% | -2% | ? | ? | 20%
O=C(CC1C(=O)NCCN1C/C=C/c1ccccc1)NCCc1ccncc1 (stereo unspecified) | -14% | -7%[46.1 µM] | -13% | -15% | 9%[46.1 µM] | 8%
CCCOC(=O)c1ccc(NC(=O)CSC2=Nc3ccccc3C3CC=NN23)cc1 (stereo unspecified) | . | 2% | 4% | . | -3% | -8%
CCCC(O)(CCN1CCOCC1)c1ccc(Cl)cc1 (stereo unspecified) | . | . | 20µM* | . | . | -10%
Cc1ccc(OCCNC(=O)/C=C/c2ccccc2)cc1C | -3% | 10% | 1% | -2% | -4% | 5%
CC(=O)OC1CC(OC2C(O)CC(OC3C(O)CC(OC4CCC5(C)C(CCC6C5CCC5(C)C(C7=CC(=O)OC7)CCC65O)C4)OC3C)OC2C)OC(C)C1OC1OC(CO)C(O)C(O)C1O (stereo unspecified) | 4.5µM* | 0.1µM* | . | 5.6µM* | ? | 0%
SMILES | Vaccinia mCherry | LASV entry inh | Sm TGR block | VACV Venus inh | MARV entry inh | FMDV inh
CCC1(C2CCN(C(=O)c3ccc4ccccc4c3)CC2)NC(=O)N(CCc2scnc2C)C1=O (stereo unspecified) | -10% | . | . | -3% | . | 7%
CCN(CCCNC(=O)c1ccc(Sc2ccc(Cl)cc2)c(NC(C)=O)c1)c1ccccc1 | -17% | -11%[46.1 µM] | 1% | -6% | . | -12%
O=C(COc1ccc(F)cc1)Nc1ccccc1C(=O)OCc1cc(=O)n2nc(C3CC3)sc2n1 | -17% | 5%[46.1 µM] | 3% | -6% | . | -22%
O=C(N/N=C/c1cc(O)ccc1[N+](=O)[O-])c1ccc2c(c1)OCCO2 | -1% | 5µM* | -10% | -7% | ? | ?
C=CCOc1c(Cl)cc(CNc2ccc(C)c(Cl)c2)cc1OC | . | . | 15% | . | -4% | .
CC(=O)c1ccc(-c2ccc(C(=O)NCC3CCCO3)o2)cc1 (stereo unspecified) | i | -18%[46.1 µM] | 35µM* | -11% | -2% | 3%
COc1ccc(NC(=O)c2ccc3c(=O)n4nc(Nc5cccc(Cl)c5C)sc4nc3c2)cc1 | ? | 0%[46.1 µM] | 0% | ? | . | -13%
CNc1sc(C(=O)c2ccc(F)cc2)c(N)c1-c1nc2ccccc2s1 | . | 0% | 40µM* | . | -21% | 39%
C[N+]1(CCNC(=O)/C=N\O)CCCCC1 | . | . | . | . | 5%[46.1 µM] | .
O=C(CN1C(=O)c2ccccc2S1(=O)=O)c1ccc2c(c1)OCCCO2 | -3%[7.34 µM] | ? | 0% | -7%[7.34 µM] | ? | 3.2µM*
Cc1ccc(-c2ccc(CCC(=O)O)n2Cc2ccco2)cc1 | -14% | -21% | 35µM* | -8% | -3%[46.1 µM] | 7%
Cc1cc(O)c(C)c(O)c1/C=N/NC(=O)c1cccnc1 | ? | ? | -3% | -23% | 10µM* | 36%
CNC[C@H](CC1CCCCC1)NC[C@H](Cc1ccccc1)NCCC12CC3CC(CC(C3)C1)C2 | ? | . | 8% | 10µM* | . | 32µM*
COCCn1c(C)cc(C(=O)CSc2n[nH]c(N)n2)c1C | -10% | 6% | -32% | 0% | 4% | 40%
OC1(Cc2ccccc2)CCNCC1 | -3% | 8% | 45µM*! | -12% | ? | 1%
CC(C)Oc1ccc(C(=O)Nc2ccc(Cl)c(S(=O)(=O)Nc3ccc(Cl)cc3)c2)cc1 | ? | 11µM* | -4% | ? | ? | -1%
Cc1cc(C)n(CCc2nc(-c3ccc(C)o3)cs2)n1 | . | -15% | 7.9µM* | -19% | -2% | 24%
COC(=O)N1C2CC(=O)O[C@H]3c4cc5c(cc4[C@]1(C)[C@@]3(Br)c1ccccc12)OCO5 | . | . | . | . | 8%[14.2 µM] | .

Screens as filed in PubChem BioAssay.
